Screening data from PubChem.
Hits are enriched below; roughly 1% of the tested compounds scored in any of these assays.
NPR2 activator = GC-B (human) receptor activation; activation, % at 10 µM; 370,000 compounds, 0.11% hits; P20594; HEK293-GC-B cells, CNP EC30, cGMP TR-FRET; 0% at EC30 CNP, 100% saturating CNP;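 active = activation at 10 µM reaching about 35% in either raw or pattern-adjusted values, limit read from the data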
A1 inh = inhibitors of the anti-apoptotic protein A1, read as caspase activation; MEF A1-2A-BIM cells, Caspase-Glo 3/7 luminescence, 3 h; percent of clofoctol response, vehicle zero; caspase activation, % (no concentration beside the values); 330,000 compounds, 0.066% hits;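 active = over half of replicate activation scores above 10%, or exactly half above 10 with the replicate mean above 10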
H9c2 TAG inh = triacylglycerol accumulation inhibition | 230,000 compounds, 0.66% hits | H9c2 cells, Nile Red lipid (TAG) fluorescence; cells loaded with 200 µM oleic acid | inhibition, % at 12.5 µM;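 active = pattern-corrected inhibition of lipid staining of at least 50% with the nuclear-stain viability signal not falling by more than 50%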
GC-A act = GC-A (human) enzyme activation; AID 1671463; activation, % at 10 µM; 370,000 compounds, 0.14% hits; HEK293 GC-A cells, cGMP TR-FRET, EC30 ANP; 0% at EC30 ANP, 100% saturating ANP; in the data active = activation above about 40%
HSV replic up = increases HSV replication in cells; HSV replication augmentation in cells, fold increase; 220,000 compounds, 0.005% hits; AID 1956; maximum fold increase; in the data active = maximum fold increase above about 1.5; tested in PC3 cells
Efflux pump mplx = blocks antifungal efflux pumps in multiplex yeast assay | S. cerevisiae Candida pump triplex, Nile Red efflux | inhibition, % at 10 µM | 330,000 compounds, 0.44% hits;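 active = plate passing quality check with inhibition over a set limit, or well fluorescence over plate mean plus 4 SD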;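 also: Nile Red retained in pooled yeast measured as flow cytometry median fluorescence; higher means more Nile Red kept so more efflux inhibition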
H9c2 TAG conf = triacylglycerol accumulation inhibition, confirmation; inhibition, % at 12.5 µM; 990 compounds, 71% hits; shares compounds with H9c2 TAG inh; H9c2 lipid accumulation, Nile Red fluorescence; cells loaded with 200 µM oleic acid;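 active = mean inhibition across replicates of 40% or more; inactive = mean inhibition below 40%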
Hits are given with their value.

`NC(N)=Nc1ccc(C=C2C=Cc3ccccc32)cc1` gave NPR2 activator inactive, H9c2 TAG inh 60.2, GC-A act inactive and H9c2 TAG conf 61.0.
For CCCCCc1cc(=O)oc2c(C(CCN(CC)CC)c3cc(OC)c(OC)c(OC)c3)c(OC)cc(OC)c12 (centres undefined) the results were NPR2 activator inactive, A1 inh inactive, H9c2 TAG inh 114, GC-A act inactive, HSV replic up inactive, Efflux pump mplx inactive and H9c2 TAG conf 97.
For CC(=O)Nc1ccc(-c2ccnc3c2CC(C(=O)NCc2cccc(Cl)c2)O3)cc1 (centres undefined) the results were NPR2 activator inactive, H9c2 TAG inh 58.0, GC-A act inactive and H9c2 TAG conf 62.6.
CCOC(=O)[C@]12CCCC=C1N(CCCOC)C(=O)[C@@H]2CC(=O)NCc1ccccc1 was read as NPR2 activator inactive and GC-A act inactive.
`O=S(=O)(CC1NCCc2ccccc21)NCc1ccc(F)cc1` (centres undefined) gave NPR2 activator inactive and GC-A act inactive.
COC(=O)[C@]12C[C@H](CC(=O)N3CCSCC3)C(=O)N(CCc3ccc(OC)c(OC)c3)C1=C[C@H](C(C)C)O[C@@H]2C1CC1 was read as NPR2 activator inactive and GC-A act inactive.
For Cc1cc(-c2cc(NC(=O)Cc3c[nH]c4ccccc34)ccc2Nc2cccnc2)ccc1F the results were NPR2 activator inactive and GC-A act inactive.
For C[C@H]1CN([C@@H](C)CO)C(=O)Cc2cc(NC(=O)CCC(F)(F)F)ccc2O[C@H]1CN(C)S(=O)(=O)c1ccc(Cl)cc1 the results were NPR2 activator inactive, H9c2 TAG inh 63.6, GC-A act inactive, Efflux pump mplx inactive and H9c2 TAG conf 69.2.
For COc1cccc(Sc2cc(N3CCOCC3)nc(-c3ccccc3)n2)c1 the results were NPR2 activator inactive, A1 inh inactive, H9c2 TAG inh inactive, GC-A act inactive and Efflux pump mplx inactive.
For O=C(Cc1c[nH]c2ccccc12)N/N=C/c1ccccc1O the results were NPR2 activator inactive, A1 inh inactive, H9c2 TAG inh inactive, GC-A act inactive, HSV replic up inactive and Efflux pump mplx inactive.
Screening COC(=O)c1cc(-c2cccc3ccccc23)c(=O)n2c1CCC2 returned NPR2 activator inactive and GC-A act inactive.
c1ccc(COc2ncnc3c2ncn3CCCNC2CCN(Cc3ccccc3)CC2)cc1 was read as NPR2 activator inactive, H9c2 TAG inh 63.4, GC-A act inactive and H9c2 TAG conf inactive.
Cc1ccc(/C=N/NC(=O)Cc2c[nH]c3ccccc23)c(C)c1 was read as NPR2 activator inactive, A1 inh inactive, H9c2 TAG inh 54, GC-A act inactive, Efflux pump mplx inactive and H9c2 TAG conf 44.
Cc1cccc(N2CCN(C(=O)CCCn3c(=S)[nH]c4cc5c(cc4c3=O)OCO5)CC2)c1C was read as NPR2 activator inactive, H9c2 TAG inh 53.8, GC-A act inactive, Efflux pump mplx inactive and H9c2 TAG conf inactive.
CC[C@H](C)[C@H](NC(N)=O)C(=O)NCCc1ccc(OC)c(OC)c1 was read as NPR2 activator inactive, A1 inh inactive, H9c2 TAG inh 94.0, GC-A act inactive, HSV replic up inactive, Efflux pump mplx inactive and H9c2 TAG conf inactive.
For COc1ccc(C)cc1NC(=O)C(Sc1nncn1C)c1ccccc1 (centres undefined) the results were NPR2 activator inactive, A1 inh inactive, H9c2 TAG inh inactive, GC-A act inactive, HSV replic up inactive and Efflux pump mplx inactive.
COc1cc(N)ccc1C(=O)O was read as NPR2 activator inactive, A1 inh inactive, H9c2 TAG inh inactive, GC-A act inactive, HSV replic up inactive and Efflux pump mplx inactive.
